The values that follow come from PubChem BioAssay (NCI).

Among the test systems are NCI-H23 lung; NCI-H226 lung; HOP-62 NSCLC; NCI-H460 lung; HOP-92 NSCLC; NCI-H522 lung; A549/ATCC NSCLC; COLO 205 colon; DU-145 prostate; K-562 leukemia; MDA-MB-231 breast; SF-268 CNS; SF-295 CNS; SF-539 CNS; UACC-257 melanoma; M14 melanoma; 786-0 renal; MALME-3M melanoma; RXF 393 renal.
Assay in all cases: NCI-60 one-dose screen, 48 h (100 = growth as untreated, 0 = no growth, -100 = all killed)
Conditions in all cases: 10 µM

Compounds without any hit were thinned out: in the full panel of roughly 83,000, 20% have a hit.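 Cells were grown in 96-well plates and exposed to the test compound at a single concentration for 48 hours; results are reported as percent growth, with values below 10 considered active.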 Values without a mark were called inactive. The source made the active and inactive calls.

For `Cc1ccc(C(SCC(N)C(=O)O)(c2ccc(C)cc2)c2ccc(C)cc2)cc1` (configuration not stated), the growth in the experiment with NCI-H23 lung is 18.3%; with NCI-H226 lung it was 64.1%; with HOP-62 NSCLC, -48.3% (active); in the experiment on NCI-H460 lung, 3.09% (active); with HOP-92 NSCLC, -15.3% (active); in the experiment with NCI-H522 lung, -66.2% (active). In addition, the growth with A549/ATCC NSCLC is 14.6%; with COLO 205 colon it was 0.644% (active); in the experiment with DU-145 prostate, -39% (active); in the experiment with K-562 leukemia, 0.419% (active); in the experiment on MDA-MB-231 breast, 1.37% (active); with SF-268 CNS, 17.6%. Besides, the growth with SF-295 CNS is -13.8% (active); in the experiment on SF-539 CNS it was -29.7% (active); with UACC-257 melanoma it was -18.5% (active); in the experiment on M14 melanoma, -74.5% (active).
As for `Cc1[nH]c2ccccc2c1/C=N/Nc1ncnc2sc3c(c12)CCN(CC(=O)OC(C)(C)C)C3`, the growth in the experiment on NCI-H23 lung was 91.6%; in the experiment with NCI-H226 lung, 98%; with HOP-62 NSCLC, 92.4%; in the experiment with NCI-H460 lung, 98.3%; in the experiment with NCI-H522 lung it was 58.4%; in the experiment on A549/ATCC NSCLC it was 65%. Also, the growth in the experiment with 786-0 renal was 47.1%; with COLO 205 colon, 63.4%; in the experiment on DU-145 prostate, 80.5%; with K-562 leukemia it was 22.3%; in the experiment on MALME-3M melanoma, 120%; in the experiment with MDA-MB-231 breast, 84.5%. Also, the growth in the experiment with RXF 393 renal was -0.516% (active); in the experiment on SF-268 CNS, 93.8%; in the experiment with SF-295 CNS it was 88.8%; in the experiment on SF-539 CNS, 62.7%; in the experiment on UACC-257 melanoma, 63.6%; in the experiment on M14 melanoma, 73.1%.
Take `CCOc1ccccc1/C=N/N1CCCCCC1`: the growth was 89.3% in the experiment with NCI-H23 lung; 88.2% in the experiment on NCI-H226 lung; 97.3% in the experiment with HOP-62 NSCLC; 107% in the experiment with NCI-H460 lung; 86.9% in the experiment on HOP-92 NSCLC; 102% in the experiment with NCI-H522 lung. In addition, the growth was 117% in the experiment with A549/ATCC NSCLC; 119% with 786-0 renal; 108% in the experiment on COLO 205 colon; 111% in the experiment on DU-145 prostate; 96.3% with MDA-MB-231 breast; 99.9% in the experiment on RXF 393 renal. The growth is 93.7% with SF-268 CNS; 83.8% in the experiment on SF-295 CNS; 109% with SF-539 CNS; 115% with UACC-257 melanoma; 107% in the experiment with M14 melanoma.
Regarding `S=c1cnc2ccccc2[nH]1`, the growth in the experiment with NCI-H23 lung is 98.4%; in the experiment on NCI-H226 lung, 107%; in the experiment on HOP-62 NSCLC, 93.3%; with NCI-H460 lung, 96.3%; with NCI-H522 lung, 95.5%; in the experiment with A549/ATCC NSCLC, 93.5%. For the same molecule, the growth with 786-0 renal was 98.9%; with COLO 205 colon, 95%; with DU-145 prostate, 103%; in the experiment with K-562 leukemia, 99.8%; in the experiment on MALME-3M melanoma it was 84.6%; in the experiment on MDA-MB-231 breast, 111%. Further, the growth with RXF 393 renal is 114%; in the experiment with SF-268 CNS, 95.7%; with SF-295 CNS, 103%; with SF-539 CNS it was -10.4% (active); in the experiment on UACC-257 melanoma, 99.1%; in the experiment on M14 melanoma, 89%.
In the case of `Nc1c(Br)cc(Br)c2c1[nH]c(=O)c1ccccc12`, the growth was 67% with NCI-H23 lung; 19.5% in the experiment with NCI-H226 lung; 22.4% in the experiment with HOP-62 NSCLC; 29.1% in the experiment with NCI-H460 lung; 82.8% in the experiment on HOP-92 NSCLC; 87.4% with NCI-H522 lung. The growth in the experiment with A549/ATCC NSCLC is 58.7%; with 786-0 renal it was 74.3%; in the experiment with COLO 205 colon, 86.5%; in the experiment with K-562 leukemia, 78.4%; with MALME-3M melanoma, 47.8%; in the experiment with MDA-MB-231 breast, 54.8%. The growth is 26.2% with RXF 393 renal; 76.9% with SF-268 CNS; 73.1% in the experiment with SF-295 CNS; 83.7% in the experiment on SF-539 CNS; 87.9% in the experiment with UACC-257 melanoma; 100% in the experiment with M14 melanoma.
With `CCCCN1C(=O)CC(SC2CC(=O)N(CCCC)C2=O)C1=O` (configuration not stated), the growth in the experiment with NCI-H23 lung is 97.9%; with NCI-H226 lung, 104%; in the experiment on HOP-62 NSCLC it was 106%; with NCI-H460 lung it was 108%; in the experiment with HOP-92 NSCLC, 97.8%; in the experiment with A549/ATCC NSCLC, 119%. The growth in the experiment with 786-0 renal was 112%; with COLO 205 colon, 102%; in the experiment with DU-145 prostate it was 103%; with K-562 leukemia, 118%; with MDA-MB-231 breast, 108%; in the experiment with RXF 393 renal, 122%. Moreover, the growth with SF-268 CNS was 101%; in the experiment on SF-295 CNS it was 109%; with SF-539 CNS it was 105%; with UACC-257 melanoma, 98.6%; with M14 melanoma, 113%.
With `CCC(=O)OC1CCC2C3CCC(=O)OC3C(C)(CCC(=O)O)CC12C` (configuration not stated), the growth in the experiment with NCI-H23 lung was 33.1%; with NCI-H226 lung it was 60.1%; in the experiment on HOP-62 NSCLC, 38.5%; in the experiment with NCI-H460 lung, 42.6%; in the experiment on HOP-92 NSCLC, -1.1% (active); in the experiment with NCI-H522 lung it was 24.7%. Besides, the growth is -41.7% (active) with 786-0 renal; 41.7% with COLO 205 colon; 2.12% (active) in the experiment on K-562 leukemia; 19.6% in the experiment on MDA-MB-231 breast; 50.1% in the experiment on SF-268 CNS; -18.6% (active) in the experiment on SF-295 CNS. In addition, the growth in the experiment on SF-539 CNS is 5.18% (active); with UACC-257 melanoma it was 55.7%; in the experiment with M14 melanoma, 25.8%.
On to `NC1=NC(c2ccc(Cl)cc2)C2=C(N1)/C(=C/c1ccc(Cl)cc1)CCC2` (configuration not stated), for which the growth is 61.1% in the experiment on NCI-H23 lung; 109% with NCI-H226 lung; 140% in the experiment on HOP-62 NSCLC; 91.3% with NCI-H460 lung; 19.1% in the experiment with NCI-H522 lung; 66.7% in the experiment on A549/ATCC NSCLC. The growth was 90.4% in the experiment with 786-0 renal; 92% in the experiment on COLO 205 colon; 97.2% with DU-145 prostate; 43.5% in the experiment with K-562 leukemia; 97.7% with MALME-3M melanoma; 102% in the experiment on MDA-MB-231 breast. In addition, the growth was 34.5% in the experiment with RXF 393 renal; 83.2% in the experiment on SF-268 CNS; 67.5% in the experiment on SF-295 CNS; 121% in the experiment with SF-539 CNS; 79.4% with UACC-257 melanoma; 11% in the experiment with M14 melanoma.
As to `O=C(N/N=C/c1ccc(Cl)cc1)c1ccccc1Nc1cccc(C(F)(F)F)c1`, the growth in the experiment with NCI-H23 lung is 91.2%; with NCI-H226 lung, 81.2%; in the experiment with HOP-62 NSCLC, 72.9%; in the experiment on NCI-H460 lung, 86.8%; in the experiment with HOP-92 NSCLC it was 73.7%; in the experiment with NCI-H522 lung, 77.9%. Also, the growth is 86% in the experiment with 786-0 renal; 108% with COLO 205 colon; 59.9% in the experiment on K-562 leukemia; 74.5% in the experiment with MDA-MB-231 breast; 84.6% with SF-268 CNS; 86.8% with SF-295 CNS. Further, the growth in the experiment on SF-539 CNS is 48.9%; in the experiment with UACC-257 melanoma it was 96.9%; in the experiment on M14 melanoma, 91.5%.
